Measurements: PubChem BioAssay (NCATS)
Records with an inconclusive call do not appear. Active and inactive are the calls of the source. Calls follow the shape of the dose curve; as a rule, active = well fitted inhibition curve with a large enough effect; inconclusive = small, poorly fitted or top-dose-only effect; inactive = flat fitted curve, though single readings scatter. Peptide text beside a SMILES is read from it.

system: AS120; assay: qHTS profiling for inhibitors of Plasmodium falciparum proliferation (AID 504749); also: nearly all actives have a fitted effect of over 60% in size;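 as to activity, negative = inhibition: 0% = DMSO vehicle and full inhibition = artemisinin control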; details: P. falciparum in erythrocytes, SYBR Green DNA, 72 h; series mostly up to 12.8 µM; activity, negative = inhibition: at the top concentration
Outline: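 SYBR Green fluorescence of parasite DNA, read after lysis and overnight dark incubation, measured growth over 72 h in erythrocyte culture at 0.3% parasitemia and 2.5% hematocrit. Data normalised to DMSO and 0.29 uM artemisinin, with plate-drift correction.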
Potency is read from the fitted curve at half-maximal effect.

activity, negative = inhibition, inactive:
CCC(C)C(=O)OC1CCC=C2C=CC(C)C(CCC3CC(O)CC(=O)O3)[C@@H]21 (some centres not stated) 12.3% [at 28.7 µM]
C[C@]1(c2ccccc2)OC(C(=O)O)=CC1=O 13.1% [at 28.7 µM]
OCC1OC([S-])[C@H](O)C(O)C1O.[Au+] (some centres not stated) -2.29% [at 28.7 µM]
COC(=O)N/N=C/C1=C[N+](=O)c2ccccc2[N+]1=O -3.56% [at 28.7 µM]
CN1CC(=O)N=C1N 1.27% [at 28.7 µM]
CNC1CC(N)[C@H](O)[C@@H](O[C@@H]2OC(CO)C3OC4(OC(C(N)CO)C(O)C(O)C4O)O[C@@H]3[C@H]2O)C1O (some centres not stated) 5.94% [at 28.7 µM]
CC(=O)N[C@@H]1C(O)OC(CO)C(O)C1O (some centres not stated) -8.84% [at 28.7 µM]
CCC(CCC(C)C1CCC2C3CC=C4CC(O)CC[C@@]4(C)C3CC[C@@]12C)C(C)C (some centres not stated) 5.97% [at 28.7 µM]
O=C1OC(CO)C(O)C(O)C1O (configuration not stated) 7.2% [at 28.7 µM]
CCCC(=O)O[C@]1(C(=O)CO)CCC2[C@@H]3CCC4=CC(=O)CC[C@]4(C)C3C(O)C[C@]21C (some centres not stated) 6.11% [at 28.7 µM]
COC(=O)C(Cc1ccccc1)NC(=O)C(N)CC(=O)O (stereo not drawn) (H-Asp-Phe-OMe; configuration not given here) 9.12% [at 28.7 µM]
CC[C@@]12CCCN3CCc4c(n(c5ccccc45)[C@](O)(C(=O)OC)C1)C32 (some centres not stated) 6.43% [at 28.7 µM]
CC1(C)SC2C(N3C(=O)C(c4ccccc4)NC3(C)C)C(=O)N2C1C(=O)O (configuration not stated) 0.821% [at 28.7 µM]
CC1CCC(C(C)C)C(=O)C1 (configuration not stated) 10.6% [at 28.7 µM]
CC(=O)N[C@H](CC(C)C)C(=O)O -4.38% [at 28.7 µM]
CC(C)C1CCC(C(=O)NC(Cc2ccccc2)C(=O)O)CC1 (configuration not stated) 2.37% [at 28.7 µM]
COc1ccc2cc(C(C)CO)ccc2c1 (configuration not stated) 11.8% [at 28.7 µM]
CNC1C(OC2C(O[C@@H]3C(O)C(O)[C@@H](N=C(N)N)C(O)C3N=C(N)N)OC(C)[C@@]2(O)CO)OC(CO)C(O)C1O (some centres not stated) 6.68% [at 28.7 µM]
CC1C2CCC3C4CC=C5CC(N(C)C)CC[C@@]5(C)C4CC[C@@]32CN1C (some centres not stated) 1.33% [at 28.7 µM]
C[C@]12C=CC(=O)C=C1CCC1C2C(O)C[C@]2(C)C1CC[C@]2(O)C(=O)CO (some centres not stated) 11.3% [at 28.7 µM]
COc1ccc2c(c1)N(C[C@@H](C)CN(C)C)c1ccccc1S2 -12.3%
CCOC(=O)C1=CC(OC(CC)CC)C(NC(C)=O)C(N)C1 (configuration not stated) 0.395% [at 28.7 µM]
CN(C)CCc1c[nH]c2ccc(CC3COC(=O)N3)cc12 (configuration not stated) 8.36% [at 28.7 µM]
NCC1CCC(N)C(O[C@@H]2C(O)[C@H](O[C@H]3OC(CO)C(O)C(N)C3O)[C@@H](N)C[C@H]2N)O1 (some centres not stated) 9.34% [at 28.7 µM]
OCC1O[C@H](OC2C(CO)O[C@@](O)(CO)C2O)C(O)C(O)C1O (some centres not stated) 14% [at 28.7 µM]
CC1(C)OC2CO[C@]3(COS(N)(=O)=O)OC(C)(C)OC3C2O1 (some centres not stated) 2.79% [at 28.7 µM]
CC(=O)OC1CCC2C3CCc4cc(O)ccc4C3CCC12C (configuration not stated) 1.48% [at 28.7 µM]
CN(C)CCCOC1C(C(O)CO)OC2OC(C)(C)O[C@@H]21 (some centres not stated) 7.17% [at 28.7 µM]

Potency, active:
COC1C=CO[C@@]2(C)Oc3c(C)c(O)c4c(O)c(c(C=NN5CCN(C)CC5)c(O)c4c3C2=O)NC(=O)/C(C)=C\C=CC(C)C(O)[C@@H](C)C(O)C(C)[C@H](OC(C)=O)C1C (some centres not stated) 282 nM
COc1ccc(CC(N)C(=O)NC2C(CO)OC(n3cnc4c(N(C)C)ncnc43)C2O)cc1 (configuration not stated) 891 nM
COc1ccc2cc1Oc1ccc(cc1)CC1c3c(cc4c(c3Oc3cc5c(cc3OC)CCN(C)C5C2)OCO4)CCN1C (configuration not stated) 3980 nM
COc1cc(C2c3cc4c(cc3C(O[C@@H]3OC5COC(c6cccs6)OC5C(O)C3O)C3COC(=O)C23)OCO4)cc(OC)c1O (some centres not stated) 1000 nM
